Source: PubChem BioAssay
Only some compounds are listed: those with a hit (about 10% of all), similar ones and a draw of the others.
BAZ2B block: blocks human BAZ2B; Q9UIF8; AlphaScreen BAZ2B-H3K14Ac peptide displacement; Potency, µM (highest dose often 114 µM), without a hit: at the highest dose activity change, negative = inhibition, most hits filed as inhibitors; actives 4.4% (n = 360,000); note: potency is the fitted concentration of half-maximal effect; % is set by controls: 0 for no effect and ±100 for the full control effect; nearly all actives have a fitted effect of over 60% in size
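Complex of BAZ2B and biotin-H3K14Ac (50 nM apiece) forms over 30 min at RT, then faces library compounds up to 110 uM for another 30 min; AlphaScreen beads added, 20 min dark incubation, luminescence read.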
G9a block: inhibitors of human histone lysine methyltransferase G9a; Q96KQ7; G9a H3K9 monomethylation, AlphaScreen, 2 h; Potency, µM (series often up to 102 µM), for inactives: at the top dose activity, negative = inhibition, most hits filed as inhibitors; actives 8.8% (n = 350,000); AID 504332; note: potency is the fitted concentration of half-maximal effect; % is set by controls: 0 for no effect and ±100 for the full control effect; nearly all actives have a fitted effect of over 75% in size
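AlphaScreen read-out: biotin-H3K9 peptide (500 nM) methylation by 20 nM enzyme with 20 uM SAM, 2 h at room temperature after 15 min compound preincubation; anti-monomethyl H3K9 antibody plus donor/acceptor beads, 10 min dark.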
HP1b chromo inh: inhibitors of HP1-beta chromodomain binding to methylated histone tails | actives 0.56% (n = 390,000) | AlphaScreen HP1-beta / biotin-H3K9me3 peptide binding | P83916 | Potency, µM (highest dose often 114 µM), for inactives: at the top dose activity change, negative = inhibition, usual class: inhibitors | AID 540317; note: potency is the fitted concentration of half-maximal effect; nearly all actives have a fitted effect of over 70% in size
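AlphaScreen: HP1-beta (50 nM) preformed 30 min with biotin-H3(1-18)K9me3 peptide (50 nM) in PBS pH 7.4, 0.01% Tween-20. Compound added for 30 min at RT, then streptavidin donor/nickel chelate acceptor beads (10 ug/mL) for 30 min.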
CtBP-E1A inh: blocks the CtBP interaction with E1A | AID 651724 | AlphaScreen GST-E1A/His-CtBP binding, 1536-well; active compounds read low | activity change, % (no concentration beside the values) | actives 0.49% (n = 340,000); in the data active = activity change below about -65%; inconclusive = mostly about -30% to -63%; note: % is set by controls: 0 for no effect and ±100 for the full control effect
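AlphaScreen with 125 nM GST-E1A and 125 nM His-CtBP (5X stocks) in Tris pH 8.0, 300 mM NaCl, BSA, Tween 20, TCEP. Compounds preincubated 2 h at 37 deg C, then glutathione donor/nickel acceptor beads added for 1 h at 37 deg C in dark.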
JMJD2A Tudor inh: inhibitors of human JMJD2A Tudor domain; AlphaScreen JMJD2A-Tudor / H3K4me3 peptide binding; Potency, µM (doses to about 114 µM), for the others: at the highest dose activity change, negative = inhibition, usual class: inhibitors; actives 4.4% (n = 390,000); note: potency is the fitted concentration of half-maximal effect; % is set by controls: 0 for no effect and ±100 for the full control effect; nearly all actives have a fitted effect of over 50% in size
Six1-Eya2 inh: Six1/Eya2 interaction inhibition; Q15475+O00167; AlphaScreen GST-Six1/His-Eya2 binding, biochemical; active compounds read low; activity change, % (concentration not given with the values); actives 0.56% (n = 360,000); in the data active = activity change below about -65%; inconclusive = mostly about -30% to -63%; note: % is set by controls: 0 for no effect and ±100 for the full control effect
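Homogeneous AlphaScreen proximity assay pairing GST-Six1 with His-tagged Eya2 (added as 5X mix: 250 nM and 500 nM) in 50 mM Tris pH 8.0, 300 mM NaCl, 1 mM TCEP. Glutathione donor and nickel acceptor beads; 1 h, 37 °C, dark.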
Numbers without * were called inactive; ? = inconclusive; nt = no result given; ! = not active in a repeat; [ ] = another dose, or the depositor's remark. Unless noted, calls come from the whole dose curve; as a rule, active = well fitted inhibition curve with a large enough effect; inconclusive = small, poorly fitted or top-dose-only effect; inactive = no such curve, though single readings can be large or run the other way.

SMILES	BAZ2B block	G9a block	HP1b chromo inh	CtBP-E1A inh	JMJD2A Tudor inh	Six1-Eya2 inh
O=c1c2oc3ccccc3c2[nH]c(=S)n1-c1ccccc1	2%	8.9µM*	-27%	7	?	2
CN(Cc1cc([N+](=O)[O-])c2cccnc2c1O)C1CCCCC1	7.9µM*	11%[59 µM]	nt	nt	nt	nt
S=C(c1ccc(-c2ccccc2Cl)o1)N1CCOCC1	40µM*	?	?	10	40µM*	?
CC(Oc1ccc2c(-c3ccccc3)cc(=O)oc2c1)C(=O)N[C@H](Cc1c[nH]c2ccccc12)C(=O)O (stereo partly drawn)	-32%	-3%[12.7 µM]	-11%	-20	-33%	-27
Cn1c(=O)c2[nH]c(CN3CCCCC3)nc2n(C)c1=O	nt	nt	?	3	4µM*	0
COc1ccc2c(CNC3CCCC3)c(C(=O)O)n(Cc3ccccc3C)c2c1	-15%	-7%[59 µM]	18%	nt	-16%	nt
COC1=C(N)C(=O)c2nc(-c3nc(C(=O)O)c(C)c(-c4ccc(OC)c(OC)c4O)c3N)ccc2C1=O	2%	?	-23%	?	89µM*	?
COc1ccc(C2=Nn3c(nnc3-c3ccccc3O)SC2)c(OC)c1	nt	nt	nt	nt	-29%	nt
O=C(CN1CCCCC1)Nc1ccc(S(=O)(=O)N2CCCCCC2)cc1	3%	?	19%	7	-15%	2
CC(Sc1nnc(N)s1)C(=O)c1c(N)n(C)c(=O)n(C)c1=O (stereo not drawn)	7%	50µM*	8%	-10	-10%	-12
CN(C)C1NC(=O)c2cc(-c3ccccc3)sc2N1 (stereo not drawn)	50µM*	?	-14%	9	?	-8
N#Cc1c(-c2ccc(F)cc2)cc(-c2ccccc2)nc1SCC(=O)NCC(=O)O	50µM*	nt	?	nt	79µM*	0
Cc1csc2nc(COc3ccccc3NC(=O)c3ccc(C(C)(C)C)cc3)cc(=O)n12	1%	-1%[59 µM]	30%	nt	-24%	nt
c1ccc(CSc2nnc([C@@H]3CCCN3)o2)cc1	50µM*	nt	70%	4	?	-2
CCOc1cc(C(=S)N2CCOCC2)ccc1OC	1%	10µM*	-18%	3	-17%	-1
COc1ccccc1C(=O)COC(=O)CNC(=O)c1ccc(Br)o1	1%	50µM*	50%	11	-14%	0
CC/C(=N\NC(=S)Nc1cccc(C)c1)c1ccccc1	?	?	?	-29	50µM*	-17
O=C(CSc1ccc(C(F)(F)F)cc1[N+](=O)[O-])Nc1ccccc1	-26%	7%	9%	14	-18%	-1
Fc1ccc(N/N=C/c2ccc(N3CCOCC3)cc2)c(F)c1	?	10µM*	?	3	?	-6
CC1(C)CN=c2s/c(=C\c3ccc(Cl)cc3)c(=O)n2C1	?	71µM*	13%	0	-10%	8
Cc1cc2cc3c(cc2nc1SCC(=O)O)OCCO3	11%	10%[59 µM]	11%	-14	-2%	1
O=C(Nc1ccc(Cl)cc1F)c1cc(S(=O)(=O)NCc2ccc3c(c2)OCO3)ccc1F	-1%	-26%[59 µM]	5%	nt	-24%	nt
O=[N+]([O-])c1ccc(OCCCCN2CCc3ccccc3C2)cc1	79µM*	35µM*	?	-13	20µM*	-9
COc1ccc(C(=O)Nc2ccc(N3CCOCC3)cc2)cc1S(=O)(=O)NC1CCCC1	-29%	32µM*	8%	0	-25%	-5
S=C(Nc1ccc(Cl)cc1Cl)N1CCCCC1	7%	29%[59 µM]	?	5	-7%[57.1 µM]	2
SMILES	BAZ2B block	G9a block	HP1b chromo inh	CtBP-E1A inh	JMJD2A Tudor inh	Six1-Eya2 inh
Cc1nc(-c2ccc(Cl)cc2)sc1CCNC(=O)c1cccs1	0%	7%[59 µM]	1%[57 µM]	nt	-1%	nt
COc1ccc(Nc2c(-c3ccc(C)o3)nc3ccc(Cl)cn23)cc1	-1%	-12%[59 µM]	34%	nt	-4%	nt
COn1c(SC(C)C)nc2ccccc2c1=O	7%	1%[12.7 µM]	15%	9	11%	4
CC(C)(C)c1ccc(C(=S)N2CCN(c3ccccc3)CC2)cc1	-34%	20µM*	?	-17	-36%	-23
CCOC(=O)c1c(NC(=O)CSc2nnc(-c3ccco3)o2)sc(C)c1C	-29%[57.1 µM]	-40%	4%	-4	-11%	-6
Cc1cccc(C)c1OCCCN1CCOCC1	-23%	35µM*	-1%	11	-15%	7
Cn1c(SCC(=O)O)nc2sc3c(c2c1=O)CCC3	-5%	-5%[59 µM]	26%	nt	-22%	20
COc1ccc(NC(=O)c2cnc3cc(C)ccn3c2=O)c(OC)c1	-13%	3%[59 µM]	30%	nt	-11%	nt
O=C(Cc1cccs1)NCc1cccc(CNC(=O)Cc2cccs2)c1	-14%	10%	38%	nt	-6%	6
Cc1cc(N2CCC(C)CC2)nc2cccc(O)c12	-29%	50µM*	-3%	0	?	-6
COc1ccc(Cc2nnc(Cl)c3ccccc23)cc1OC	-35%	50µM*	10%	nt	-10%	-1
COc1ccc(-n2c(Cc3cccn3C)nnc2SCC(=O)Nc2nc(C)cs2)cc1	-22%	-17%	64%	-11	-20%	-21
CN(CC1CCOCC1)C(=O)CC1C(=O)NCCN1Cc1cccc(Oc2ccccc2)c1 (stereo not drawn)	-21%	35µM*	38%	-12	-19%	2
CCCN(C/C=C/I)C1CCc2cccc(O)c2C1 (stereo not drawn)	nt	-44%[59 µM]	nt	nt	nt	nt
COc1ccc(OC)c(CC2C(=O)Nc3ccc(Br)cc32)c1 (stereo not drawn)	?	?	1%	nt	?	nt
Cc1cc(NC(=O)CSc2ncc(C(=O)Nc3ccc(F)cc3)c(=O)n2C)no1	-1%	4%[59 µM]	27%	nt	6%	nt
CCCCOc1ccc(S(=O)(=O)n2nc(C)c(S(=O)(=O)N3CCC(C)CC3)c2C)cc1	5%	-2%[59 µM]	26%[57 µM]	nt	1%	nt
COc1ccccc1C(=O)N(Cc1nc(-c2cccc(C)c2)no1)C(C)C	-9%	-4%[59 µM]	19%	nt	-8%	nt
CC(C)CSC1=NSC2=NC(=O)/C(=C\c3cccs3)C(=N)N12	?	45µM*	-4%	-14	?	-7
CC(=O)c1ccc(N=C2C(=O)Nc3ccccc32)cc1	2%	?	40%	6	-14%	7
COc1ccc(Cc2n[nH]c(=S)n2-c2ccc3c(c2)OCCO3)cc1	-23%	8.9µM*	13%	nt	6.3µM*	-1
CCOc1ccc(NC(=O)C2CSC(c3ccncc3)=N2)cc1 (stereo not drawn)	-5%	50µM*	27%	-10	-7%	-13
